Data on 17 molecules can be found in ChEMBL document CHEMBL2218924, “A broad activity screen in support of a chemogenomic map for kinase signalling research and drug discovery” (Biochem J, 2013).

Structures are written as SMILES.

The target in this assay is T1, Tyrosine-protein kinase ZAP-70 (Homo sapiens) (UniProt P43403).
T1 sequence (whole entry): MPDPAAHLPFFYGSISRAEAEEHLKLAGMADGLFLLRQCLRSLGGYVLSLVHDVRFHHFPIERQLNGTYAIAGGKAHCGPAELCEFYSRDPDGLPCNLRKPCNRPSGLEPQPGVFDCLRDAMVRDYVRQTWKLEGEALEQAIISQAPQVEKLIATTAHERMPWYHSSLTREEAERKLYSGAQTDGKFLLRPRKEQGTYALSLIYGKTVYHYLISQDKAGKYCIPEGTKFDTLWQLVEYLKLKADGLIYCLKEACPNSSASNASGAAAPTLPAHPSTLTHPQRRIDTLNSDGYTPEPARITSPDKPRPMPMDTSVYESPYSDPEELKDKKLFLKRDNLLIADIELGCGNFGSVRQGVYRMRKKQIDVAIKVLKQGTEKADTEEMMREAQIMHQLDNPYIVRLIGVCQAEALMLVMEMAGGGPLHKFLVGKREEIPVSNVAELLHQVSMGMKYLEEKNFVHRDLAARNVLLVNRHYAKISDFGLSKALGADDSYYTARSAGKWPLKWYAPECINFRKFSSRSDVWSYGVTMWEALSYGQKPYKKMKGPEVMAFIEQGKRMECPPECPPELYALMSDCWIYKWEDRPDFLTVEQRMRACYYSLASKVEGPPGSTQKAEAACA
As to conditions: at 10 µM.
Broadly, the residual activity is the signal under treatment as a percentage of the control signal. `CC(=O)c1ccc(N2CCOCC2)cc1O`: the residual activity is 86%. Then `CO[C@H]1C[C@@H]2CC[C@@H](C)[C@@](O)(O2)C(=O)C(=O)N2CCCC[C@H]2C(=O)O[C@H]([C@H](C)C[C@@H]2CC[C@@H](O)[C@H](OC)C2)CC(=O)[C@H](C)/C=C(\C)[C@@H](O)[C@@H](OC)C(=O)[C@H](C)C[C@H](C)/C=C/C=C/C=C/1C`, with 121%. Turning to `O=C1NC(=O)c2cc(Nc3ccc(F)cc3)c(Nc3ccc(F)cc3)cc21`, the residual activity was found to be 119%. Then `Nc1nc(Nc2ccc(S(N)(=O)=O)cc2)nn1C(=S)Nc1c(F)cccc1F`, with 86%; and `COc1cc2ncnc(Nc3cccc(Cl)c3)c2cc1OC`, with 125%; and `COc1cc2ncnc(N3CCN(C(=O)Nc4ccc(Oc5ccccc5)cc4)CC3)c2cc1OC`, with 98%.

Regarding `CC(=O)O/N=C1\C(=C2\C(=O)Nc3cc(Br)ccc32)Nc2ccccc21`, the residual activity is 87%. For `Cc1ccc(S(=O)(=O)/C=C/C#N)cc1`, the residual activity amounted to 118%. In the case of `Cc1nc2cc3nc(-c4cccs4)cnc3cc2n1C`, the residual activity is 115%. In the case of `N#C/C(=C\c1ccc(O)c(O)c1)C(=O)NCc1ccccc1` it was 129%; in that of `Cc1ccc(NC2=CC(=O)c3sc(C)nc3C2=O)cc1`, 96%. As to `O=C1Cc2c([nH]c3ccc([N+](=O)[O-])cc23)-c2ccccc2N1`, the residual activity was determined as 105%. For the molecule `O=C(c1cc2cc(O)ccc2[nH]1)c1cc2cc(O)ccc2[nH]1`, the residual activity was 109%.

Regarding `CN(C)c1ccc(/C=C2\C(=O)Nc3ccccc32)cc1`, the residual activity was 115%. As to `O=C1NC(=O)/C(=C/c2ccc3c(c2)OC(F)(F)O3)S1`, the residual activity came out at 102%.

For `O=c1cc(N2CCOCC2)oc2c1ccc1ccccc12`, the residual activity was 93%.

`NC(=O)c1ccc2[nH]c(-c3ccc(Oc4ccc(Cl)cc4)cc3)nc2c1`: the residual activity amounted to 96%.
